Experimental data as given in PubChem BioAssay (EPA / NIEHS).
Activity calls are given as the source filed them. How the source made its calls: active means hit-call score of the fitted dose curve at least 0.9, where 1 is the maximum; inactive means score below 0.9.

Legend:
[1] = ATG_GRE_CIS: Attagene CIS-FACTORIAL HepG2 Assay for human Glucocorticoid Response Elements (GRE) (AID 2282947); conditions: HepG2 GRE cis-reporter, Attagene multiplex mRNA; actives raise or lower the signal
Summary of the method: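 Fluorescence intensity of reporter-specific cDNA fragments, separated by capillary electrophoresis, provides the signal. Constructs carry cis-regulating promoters in transiently transfected HepG2 liver cells; 24 h incubation; fitting is bidirectional against DMSO.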

[2] = ATG_ISRE_CIS: Attagene CIS-FACTORIAL HepG2 Assay for human Interferon Regulatory Factor 1 (IRF1) binding to an Interferon-Stimulated Response Element (ISRE) (AID 2282948); conditions: HepG2 ISRE cis-reporter (Attagene), mRNA transcription readout; actives raise or lower the signal
Summary of the method: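 Endogenous transcription factor activity read as reporter transcript abundance via RT-PCR and capillary electrophoresis. HepG2 cells transiently transfected, 24 h chemical exposure. Gain or loss fitted against DMSO baseline.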

[3] = ATG_M_32_CIS: Attagene CIS-FACTORIAL HepG2 Assay for M32 Transcription Factor (Internal Marker) (AID 2282949); conditions: HepG2 Attagene cis-factorial M32 reporter, mRNA; actives raise or lower the signal;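 further: background control marker of the multiplexed CIS panel rather than a real target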
Summary of the method: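 HepG2 transfectants (cis-regulated reporter transcription units) dosed 24 h. Reporter mRNA by RT-PCR plus CE, analysed as gain or loss relative to DMSO.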

[4] = ATG_M_06_CIS: Attagene CIS-FACTORIAL HepG2 Assay for M06 Transcription Factor (Internal Marker) (AID 2282950); conditions: HepG2 Attagene CIS-FACTORIAL M06 internal marker reporter; actives raise or lower the signal
Summary of the method: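 Steps: transfect HepG2 with multiplexed cis-element reporter constructs; dose chemical 24 h; extract RNA with DNase treatment; reverse-transcribe, PCR-amplify, 6-FAM label, HpaI digest; separate fragments by capillary electrophoresis. Activity fitted both directions versus DMSO.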

[5] = biological target: Hypoxia-inducible factor 1-alpha (Homo sapiens) (UniProt Q16665); test: ATG_HIF1a_CIS: Attagene CIS-FACTORIAL HepG2 Assay for human Hypoxia Inducible Factor 1 (HIF1A) (AID 2282951); conditions: HepG2 Attagene cis-factorial HIF1a reporter transcription; actives raise or lower the signal
Summary of the method: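 Measures endogenous transcription-factor activity through cis-regulated reporter mRNA in HepG2. Cells dosed 24 h; transcripts quantified by RT-PCR with 6-FAM-labelled products separated by capillary electrophoresis; DMSO serves as negative control.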

[6] = biological target: Hepatocyte nuclear factor 6 (Homo sapiens) (UniProt Q9UBC0); test: ATG_HNF6_CIS: Attagene CIS-FACTORIAL HepG2 Assay for human Hepatocyte Nuclear Factor 6 (HNF6) (AID 2282952); conditions: HepG2 Attagene cis-factorial HNF6 reporter transcription; actives raise or lower the signal
Summary of the method: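 Readout: fluorescent reporter-transcript fragments resolved by capillary electrophoresis after RT-PCR, reflecting endogenous factor activity in transfected HepG2. Exposure 24 h. Gain or loss of signal fitted bidirectionally against DMSO.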

[7] = biological target: Heat shock factor protein 1 (Homo sapiens) (UniProt Q00613); test: ATG_HSE_CIS: Attagene CIS-FACTORIAL HepG2 Assay for human Heat Shock Transcription Factor 1 (HSE) (AID 2282953); conditions: HepG2 HSE cis-reporter, Attagene RNA transcription; actives raise or lower the signal
Summary of the method: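 Cells were transfected with cis-element-driven reporter constructs, dosed for 24 h, then total RNA was reverse-transcribed and reporter cDNA amplified, FAM-labelled and digested with HpaI. Fragments were resolved by capillary electrophoresis; gain or loss was fitted against DMSO.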

[8] = ATG_MRE_CIS: Attagene CIS-FACTORIAL HepG2 Assay for human Metal Responsive Element (MRE) (AID 2282954); conditions: HepG2 MRE cis-reporter transcription, Attagene multiplex; actives raise or lower the signal
Summary of the method: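 Measured here is mRNA induction from an MRE cis-element reporter in HepG2 after 24 h, quantified by fluorescence of labelled RT-PCR products on capillary electrophoresis; gain- and loss-of-signal fits use DMSO as baseline.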

[9] = biological target: Paired box protein Pax-6 (Homo sapiens) (UniProt P26367); test: ATG_Pax6_CIS: Attagene CIS-FACTORIAL HepG2 Assay for human Paired Box 6 (PAX6) (AID 2282956); conditions: HepG2 CIS-FACTORIAL PAX6 reporter transcription, RNA readout; actives raise or lower the signal
Summary of the method: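 Read-out is reporter transcript level, measured by RT-PCR with fluorescent primer extension and capillary electrophoresis after 24 h dosing of transfected HepG2 cells. Activity in either direction fitted relative to DMSO control.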

[10] = ATG_PXRE_CIS: Attagene CIS-FACTORIAL HepG2 Assay for human Pregnane X Receptor Element (PXRE) (AID 2282957); conditions: HepG2 Attagene CIS-FACTORIAL PXRE reporter, mRNA; actives raise or lower the signal
Summary of the method: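 Read-out: fluorescence of reporter-specific RT-PCR products resolved by capillary electrophoresis, fitted bidirectionally relative to DMSO. Human HepG2 liver cells carried transfected cis-promoter reporter units and were exposed to chemicals for 24 h.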

[11] = ATG_PPRE_CIS: Attagene CIS-FACTORIAL HepG2 Assay for human Peroxisome Proliferator-activated Response Element (PPRE) (AID 2282958); conditions: HepG2 PPRE cis-element reporter, Attagene transcription factor profiling; actives raise or lower the signal
Summary of the method: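 Cells are first transfected transiently with the multiplexed reporter library, then dosed for 24 h. Total RNA is reverse-transcribed, amplified, fluorescently end-labeled and HpaI-cut before capillary electrophoresis; activity is fitted bidirectionally against DMSO controls.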

[12] = ATG_RORE_CIS: Attagene CIS-FACTORIAL HepG2 Assay for human RAR-related Orphan Receptor Element (RORE) (AID 2282959); conditions: HepG2 Attagene cis-factorial RORE reporter, mRNA; actives raise or lower the signal
Summary of the method: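 Cells were HepG2 carrying transfected cis-regulated reporter constructs, dosed for 24 hours. Total RNA was reverse-transcribed and reporter cDNA amplified, fluorescently labeled and sized by capillary electrophoresis. Activity was fitted bidirectionally relative to DMSO.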

[13] = ATG_Sox_CIS: Attagene CIS-FACTORIAL HepG2 Assay for human SRY-box transcription factor (SOX) (AID 2282960); conditions: HepG2 Attagene cis-factorial SOX reporter, mRNA; actives raise or lower the signal
Summary of the method: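 Transient MRTU transfection of HepG2; 24 h compound incubation; TriZol RNA, oligo(dT) RT, PCR, 6-FAM primer extension, HpaI cut, CE. Bidirectional fit, DMSO = baseline.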

[14] = biological target: Transcription factor Sp1 (Homo sapiens) (UniProt P08047); test: ATG_Sp1_CIS: Attagene CIS-FACTORIAL HepG2 Assay for human Specificity Protein 1 (Sp1) (AID 2282961); conditions: HepG2 Sp1 cis-reporter transcription, actives raise or lower the signal
Summary of the method: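 Endogenous Sp1 activity was gauged in human liver HepG2 cells bearing transfected reporter units under a cis-regulating promoter. After 24 h dosing, reporter mRNA was quantified by RT-PCR with capillary electrophoresis, and activity fitted bidirectionally versus DMSO.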

[15] = ATG_SREBP_CIS: Attagene CIS-FACTORIAL HepG2 Assay for human Sterol Regulatory Element Binding (SREBP) (AID 2282962); conditions: HepG2 Attagene cis-factorial SREBP reporter, mRNA; actives raise or lower the signal
Summary of the method: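 Endogenous SREBP activity read as cis-element-driven reporter transcript in transiently transfected HepG2, 24 h post-dosing; quantified via RT-PCR plus capillary electrophoresis of fluorescent fragments. Gain or loss of signal fitted relative to DMSO baseline.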

[16] = biological target: Signal transducer and activator of transcription 3 (Homo sapiens) (UniProt P40763); test: ATG_STAT3_CIS: Attagene CIS-FACTORIAL HepG2 Assay for human Signal Transducer and Activator of Transcription 3 (STAT3) (AID 2282963); conditions: HepG2, Attagene cis-factorial STAT3 reporter transcription; actives raise or lower the signal
Summary of the method: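 Fluorescence intensity of 6-FAM-labelled reporter fragments, separated by capillary electrophoresis after RT-PCR, gave the signal. Cells were HepG2 transfected with cis-element reporter units and treated 24 h; fitting was bidirectional relative to DMSO.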

[17] = ATG_TA_CIS: Attagene CIS-FACTORIAL HepG2 Assay for human TA Basal Promoter (AID 2282964); conditions: HepG2 Attagene CIS-factorial TA basal promoter reporter; actives raise or lower the signal
Summary of the method: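 Steps: transfect HepG2 with MRTUs; dose 24 h; isolate RNA, DNase-treat, reverse-transcribe; PCR and FAM-label reporter cDNA; digest with HpaI 2h at 37 C; run capillary electrophoresis. Activity fitted both directions against DMSO.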

[18] = ATG_PBREM_CIS: Attagene CIS-FACTORIAL HepG2 Assay for human Phenobarbital-responsive Enhancer Module (PBREM) (AID 2282955); conditions: HepG2 PBREM cis-reporter, Attagene multiplexed transcription; actives raise or lower the signal
Summary of the method: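 Fluorescence of labelled reporter cDNA fragments, resolved by capillary electrophoresis, gives mRNA induction in transfected HepG2 cells treated for 24 h; DMSO serves as negative control and baseline.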

[19] = ATG_TCF_b_cat_CIS: Attagene CIS-FACTORIAL HepG2 Assay for human T-Cell-Factor with beta-catenin (TCF/b-cat) (AID 2282965); conditions: HepG2 TCF/beta-catenin cis-reporter transcription, actives raise or lower the signal
Summary of the method: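 HepG2, transient MRTU transfection, cis-element-driven reporters (endogenous TFs). 24 h compound exposure. Readout: reporter mRNA by RT-PCR + 6-FAM primer extension, HpaI digest, capillary electrophoresis. Gain/loss fit vs DMSO baseline.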

Measured: AC50

Sequence of Paired box protein Pax-6 (Homo sapiens) (P26367 whole entry, looked up): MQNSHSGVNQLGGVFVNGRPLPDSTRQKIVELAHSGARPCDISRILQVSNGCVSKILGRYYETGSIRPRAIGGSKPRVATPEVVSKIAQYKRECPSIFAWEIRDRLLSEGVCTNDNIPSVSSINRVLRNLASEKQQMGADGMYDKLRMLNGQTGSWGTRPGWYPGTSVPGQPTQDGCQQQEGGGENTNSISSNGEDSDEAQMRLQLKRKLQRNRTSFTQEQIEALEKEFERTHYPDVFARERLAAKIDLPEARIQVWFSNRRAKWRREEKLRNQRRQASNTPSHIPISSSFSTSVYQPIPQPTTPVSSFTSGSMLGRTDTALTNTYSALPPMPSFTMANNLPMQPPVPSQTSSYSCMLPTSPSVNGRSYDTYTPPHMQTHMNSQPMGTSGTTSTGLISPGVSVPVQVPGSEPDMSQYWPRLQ
Sequence of Transcription factor Sp1 (Homo sapiens) (P08047 whole entry, looked up): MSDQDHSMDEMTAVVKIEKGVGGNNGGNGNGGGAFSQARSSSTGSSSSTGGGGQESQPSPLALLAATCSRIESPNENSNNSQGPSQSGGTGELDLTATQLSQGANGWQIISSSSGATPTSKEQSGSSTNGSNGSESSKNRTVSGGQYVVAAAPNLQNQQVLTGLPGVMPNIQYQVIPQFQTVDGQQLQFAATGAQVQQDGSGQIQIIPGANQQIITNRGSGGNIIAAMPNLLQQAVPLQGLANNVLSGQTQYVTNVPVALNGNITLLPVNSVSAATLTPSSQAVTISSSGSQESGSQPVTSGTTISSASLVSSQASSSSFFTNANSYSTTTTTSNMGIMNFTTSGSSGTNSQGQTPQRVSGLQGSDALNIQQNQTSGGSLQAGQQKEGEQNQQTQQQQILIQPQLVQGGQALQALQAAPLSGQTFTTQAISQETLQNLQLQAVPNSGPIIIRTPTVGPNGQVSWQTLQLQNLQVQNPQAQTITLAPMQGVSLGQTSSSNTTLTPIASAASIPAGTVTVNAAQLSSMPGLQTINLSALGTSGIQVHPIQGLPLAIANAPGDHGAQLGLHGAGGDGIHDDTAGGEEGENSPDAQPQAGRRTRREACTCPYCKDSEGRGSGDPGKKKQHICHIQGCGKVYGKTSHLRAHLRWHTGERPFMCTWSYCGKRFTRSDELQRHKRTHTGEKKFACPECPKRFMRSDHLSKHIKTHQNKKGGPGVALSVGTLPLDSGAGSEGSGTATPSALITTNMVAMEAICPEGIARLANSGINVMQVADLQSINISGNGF
Sequence of Signal transducer and activator of transcription 3 (Homo sapiens) (P40763 whole entry, looked up, the tested form may be a part): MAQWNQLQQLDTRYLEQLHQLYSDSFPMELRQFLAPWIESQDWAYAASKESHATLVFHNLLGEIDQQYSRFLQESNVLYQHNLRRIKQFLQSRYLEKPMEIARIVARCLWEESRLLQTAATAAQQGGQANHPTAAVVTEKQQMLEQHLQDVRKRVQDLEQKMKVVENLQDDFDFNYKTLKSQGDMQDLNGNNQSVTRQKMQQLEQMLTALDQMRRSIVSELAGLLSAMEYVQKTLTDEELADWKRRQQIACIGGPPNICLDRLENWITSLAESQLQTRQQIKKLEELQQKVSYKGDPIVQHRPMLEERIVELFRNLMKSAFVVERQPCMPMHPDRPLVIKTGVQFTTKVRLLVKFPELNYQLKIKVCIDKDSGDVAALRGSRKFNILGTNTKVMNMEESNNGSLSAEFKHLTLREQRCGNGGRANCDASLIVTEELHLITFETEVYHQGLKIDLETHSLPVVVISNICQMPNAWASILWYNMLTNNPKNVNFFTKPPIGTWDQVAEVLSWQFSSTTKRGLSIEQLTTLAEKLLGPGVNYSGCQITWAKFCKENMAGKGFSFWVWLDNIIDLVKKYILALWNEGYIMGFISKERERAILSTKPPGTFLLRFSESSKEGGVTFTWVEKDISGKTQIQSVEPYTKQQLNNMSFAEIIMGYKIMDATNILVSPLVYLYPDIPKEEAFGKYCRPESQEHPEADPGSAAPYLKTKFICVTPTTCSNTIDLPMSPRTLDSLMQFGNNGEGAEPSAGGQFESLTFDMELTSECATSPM
Sequence of Hepatocyte nuclear factor 6 (Homo sapiens) (Q9UBC0 whole entry, looked up, the tested form may be a part): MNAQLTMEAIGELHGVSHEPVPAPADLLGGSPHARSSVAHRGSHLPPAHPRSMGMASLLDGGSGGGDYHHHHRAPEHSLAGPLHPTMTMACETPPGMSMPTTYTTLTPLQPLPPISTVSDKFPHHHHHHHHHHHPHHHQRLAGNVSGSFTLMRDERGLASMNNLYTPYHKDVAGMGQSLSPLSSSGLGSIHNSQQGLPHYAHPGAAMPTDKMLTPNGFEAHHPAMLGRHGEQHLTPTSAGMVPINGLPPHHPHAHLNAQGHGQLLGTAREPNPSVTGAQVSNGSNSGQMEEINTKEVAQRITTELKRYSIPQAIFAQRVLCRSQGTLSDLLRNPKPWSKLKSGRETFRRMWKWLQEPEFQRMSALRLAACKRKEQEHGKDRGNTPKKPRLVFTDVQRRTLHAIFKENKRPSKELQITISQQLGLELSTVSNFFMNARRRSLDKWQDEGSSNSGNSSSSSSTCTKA
Sequence of Heat shock factor protein 1 (Homo sapiens) (Q00613 whole entry, looked up, the tested form may be a part): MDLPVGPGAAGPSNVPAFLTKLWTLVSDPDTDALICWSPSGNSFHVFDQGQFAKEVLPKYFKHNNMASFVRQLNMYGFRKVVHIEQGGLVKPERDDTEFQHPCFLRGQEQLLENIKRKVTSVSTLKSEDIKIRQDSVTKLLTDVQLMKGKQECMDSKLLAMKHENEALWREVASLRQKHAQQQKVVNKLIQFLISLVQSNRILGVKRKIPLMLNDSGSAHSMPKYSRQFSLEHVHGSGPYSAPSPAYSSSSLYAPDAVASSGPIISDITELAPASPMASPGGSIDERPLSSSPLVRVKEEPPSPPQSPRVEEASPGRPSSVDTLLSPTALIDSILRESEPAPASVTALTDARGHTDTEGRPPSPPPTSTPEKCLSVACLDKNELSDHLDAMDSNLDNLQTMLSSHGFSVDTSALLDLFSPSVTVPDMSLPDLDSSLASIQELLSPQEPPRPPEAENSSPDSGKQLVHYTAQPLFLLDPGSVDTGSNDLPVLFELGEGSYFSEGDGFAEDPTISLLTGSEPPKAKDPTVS
Sequence of Hypoxia-inducible factor 1-alpha (Homo sapiens) (Q16665 whole entry, looked up): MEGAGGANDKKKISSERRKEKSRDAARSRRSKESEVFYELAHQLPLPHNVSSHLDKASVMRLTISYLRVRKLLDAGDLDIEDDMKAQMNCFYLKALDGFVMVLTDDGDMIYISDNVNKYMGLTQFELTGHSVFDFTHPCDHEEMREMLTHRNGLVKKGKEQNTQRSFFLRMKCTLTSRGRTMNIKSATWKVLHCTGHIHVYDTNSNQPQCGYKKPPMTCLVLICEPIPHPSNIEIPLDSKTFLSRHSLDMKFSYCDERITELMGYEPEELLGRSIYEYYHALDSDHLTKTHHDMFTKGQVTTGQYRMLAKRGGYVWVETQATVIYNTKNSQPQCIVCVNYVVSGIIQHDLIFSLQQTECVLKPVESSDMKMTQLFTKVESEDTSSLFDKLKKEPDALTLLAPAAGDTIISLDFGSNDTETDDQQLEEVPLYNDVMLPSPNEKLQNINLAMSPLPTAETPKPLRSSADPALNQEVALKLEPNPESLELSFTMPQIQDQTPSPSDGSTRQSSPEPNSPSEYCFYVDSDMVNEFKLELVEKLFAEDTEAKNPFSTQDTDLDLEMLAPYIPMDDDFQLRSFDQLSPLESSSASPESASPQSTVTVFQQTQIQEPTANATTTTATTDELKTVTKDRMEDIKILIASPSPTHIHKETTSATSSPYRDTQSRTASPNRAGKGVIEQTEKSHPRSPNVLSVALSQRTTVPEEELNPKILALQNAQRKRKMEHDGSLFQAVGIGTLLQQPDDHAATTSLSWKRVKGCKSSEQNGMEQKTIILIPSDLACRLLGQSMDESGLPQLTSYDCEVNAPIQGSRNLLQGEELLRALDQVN

CNC
not listed: [18] | [19]
inactive: all other assays above

CC(Br)C(=O)O (stereo unspecified)
not listed: [10]
inactive: all other assays above

Cc1cc(=O)[nH]o1
active: [10] 42.8 µM
not listed: [18]
inactive: all other assays above

CCCCCCCCSC(=O)Oc1cc(Cl)nnc1-c1ccccc1
active: [2] 164 µM | [9] 146 µM | [10] 27.1 µM | [17] 124 µM | [19] 170 µM
not listed: [1] | [18]
inactive: all other assays above

CCc1ccccc1N
active: [10] 68.3 µM
not listed: [1]
inactive: all other assays above

O=C1C(Cl)=C(Cl)C(=O)c2ccccc21
active: [7] 13.6 µM
not listed: [1] | [18] | [19]
inactive: all other assays above

CC(C)(c1ccc(OCC2CO2)cc1)c1ccc(OCC2CO2)cc1 (stereo unspecified)
active: [2] 58 µM | [5] 31.2 µM | [7] 60.5 µM | [8] 31.8 µM | [9] 39.2 µM | [10] 8.18 µM | [12] 33.4 µM | [15] 15.1 µM | [17] 33.4 µM | [19] 49.7 µM
inactive: [4] | [6] | [18] | [11] | [13] | [14] | [16]
